From PubChem BioAssay AID1259415 (National Center for Advancing Translational Sciences (NCATS), 2018)
The whole screen tested about 410,000 compounds, of which about 18,000 (4.4%) were called active. Not shown: some 7% with an inconclusive outcome. The sample as a whole holds a higher share of actives than the screen did. Values without a mark were called inactive. No stated cut-off is given here; in the data, active means activity change below about -60%; inconclusive means no clear call, values can overlap the other calls; inactive means above about -39%.

Assay: qHTS Assay for inhibitors of the human cytomegalovirus (HCMV)
Conditions: HFF cells, HCMV-luciferase reporter, 72 h; at 57.5 µM; stronger effect = lower value
Method in brief: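 Screen run at 2 compound doses on HFFs infected with reporter HCMV, MOI 1 PFU/cell. Luciferase activity from cell lysates at 72 h post infection gave inhibition relative to buffer-only and Salinomycin wells.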
On the % scale 0 is the no-effect control and ±100 the full control effect.

SMILES | activity change, negative = inhibition
COc1ccc(NC(=O)C2(C)Cc3c(-c4ccc(C(N)=O)cc4)ccnc3O2)cc1 (configuration not stated) | 32.9%
COc1ccc(S(=O)(=O)N2CCC(C(=O)N3CCCC3)CC2)cc1C | 1.95%
NC(=O)C(Cc1ccccc1)NC(=O)C12CC3CC(CC(C3)C1)C2 (configuration not stated) | 50.8%
COc1cccc(-c2nc3ccc(N4CCN(C)CC4)cc3[nH]2)c1 | -68.2% (active)
O=C(CSc1ccc(-c2ccc(F)cc2)nn1)Nc1ccc2c(c1)OCCO2 | 16.6%
Cc1cccc(OCCCC(=O)Nc2sc3c(c2C(N)=O)CCC(C)C3)c1 (configuration not stated) | -6.01%
COC(=O)/C=C\C(=O)Nc1cccc([N+](=O)[O-])c1 | -87.4% (active)
CN(C)C(CNC(=O)c1cccc(S(=O)(=O)N2CCc3ccccc3C2)c1)c1ccccc1 (configuration not stated) | 6.73%
CC1CN(CCCOc2ccccc2-c2ccccc2)CC(C)O1 (configuration not stated) | 58.1%
CC(C)Nc1nnc(SCC(=O)/C=C2\N(C)c3ccccc3C2(C)C)s1 | -65.1% (active)
O=C(NCc1ccccc1)C(=O)NCC(c1ccco1)S(=O)(=O)c1ccc(Cl)cc1 (configuration not stated) | -24.1%
Cc1ccc(NC(=O)CSc2nc3c([nH]c4ccccc43)c(=O)n2-c2ccccc2)cc1Cl | -24%
CCCSc1ncc(Cl)c(C(=O)Nc2sc3c(c2C(=O)NCCOC)CCCC3)n1 | -24%
O=[N+]([O-])c1ccc(Oc2ccc(F)cc2Br)c2ccncc12 | -78.1% (active)
CC(C)OC(=O)c1sc2nc3c(cc2c1N)C(=O)CCC3 | 45.7%
Cc1ccc(C)c(N2CCN(CCCNC(=O)Nc3ccc(Cl)cc3)CC2)c1 | -76.9% (active)
O=C(CSc1nc2ccccc2o1)N1CCN(c2ccc(Cl)cc2)CC1 | -0.478%
COc1ccc2oc(-c3ccc(C)c(NC(=O)c4sc5ccccc5c4Cl)c3)nc2c1 | 47.4%
CC(=O)Nc1ccc(-c2csc(NC(=O)Nc3ccccc3)n2)cc1 | -99.1% (active)
Cc1ccc(C)c(OCc2cc(C(=O)N3CCN(c4cnccn4)CC3)no2)c1 | -30.5%
O=C(CN1CCCCCC1)Nc1ccc(Br)cc1Br | 32.3%
Cc1cn(C)c(CC(=O)NCc2ccc(Cl)cc2)c1C(=O)O | -3.74%
COc1ccc(NC(=O)C2CCCN(S(=O)(=O)c3c(C)[nH]c(=O)[nH]c3=O)C2)c(OC)c1 (configuration not stated) | 10.4%
CCOC(=O)C1CCN(c2ncnc3c2c(-c2ccccc2)cn3-c2cccc(C)c2)CC1 | -35.2%
CCCC(=O)Nc1cc2nn(-c3ccccc3)nc2cc1C | 123%
CCCCCn1c(CCNC(=O)c2ccc(F)cc2)nc2ccccc21 | -18.8%
Cc1oc2ccc(O)c(CN3CCOCC3)c2c1C(=O)Nc1cccc(Cl)c1C | 0.476%
